Values joined by “and” are separate entries in the source; they are usually repeats but may differ in a detail not shown here. Equal values may be shown once. Compounds without any hit were thinned out: in the full panel of roughly 83,000, 20% have a hit.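 Treatment: one concentration, 48 hours, 96-well format. Scoring: percent growth, with anything below 10 considered active.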 Active and inactive are the calls of the source.
These compounds were tested on HL-60(TB) leukemia (assay: NCI-60 one-dose screen, 48 h (100 = growth as untreated, 0 = no growth, -100 = all killed)). Conditions: 10 µM unless noted.
`CC(=O)NCC(=O)c1ccc([N+](=O)[O-])cc1` was tested, and the growth was 103% (inactive). `Cc1cc(C)n2nc(SCC(=O)Nc3sc4c(c3C(N)=O)CCC4)nc2n1` was tested, and the growth was 117% (inactive). For `N/C(=N\c1nc2ccccc2s1)NC(=O)Nc1ccccc1Cl`, the growth was -27.3% (active). In the case of `FC(F)(F)c1ccc(-c2cn3nc(-c4c[nH]c5ccc(Br)cc45)sc3n2)cc1`, the growth is reported as 96.9% (inactive). With `Cc1cc(N2CCC(N3CCCC3)CC2)nc(/N=C(\N)Nc2ccc(Cl)c(Cl)c2)n1` the growth was 90.4% (inactive). `C=CCc1cc(OC)c(O)c(OC)c1` was tested, and the growth was 109% (inactive). For `C#Cc1c2c(c(OC)c3c1OCO3)[C@H]([C@H]1OC(=O)c3c1ccc(OC)c3OC)N(C)CC2`, the growth was 72.5% (inactive). For `CNc1nnc2n(-c3ccccc3)c(=O)c3cnn(-c4ccccc4)c3n12`, the growth was 70.5% (inactive). In the case of `COc1ccc(/C(=C/c2cc(OC)c(OC)cc2[N+](=O)[O-])C(=O)O)cc1`, the growth is reported as 98.5% (inactive). With `COC(=O)c1cc(-c2ccc(OC)cc2)[nH]c1N/N=C/c1c(Cl)cccc1Cl` the growth was -44.9% (active). For `c1ccc(CNc2c3ccccc3nc3ccccc23)cc1`, the growth was 43.8% (inactive). In the case of `C=C(C(N)=O)C(N)C(=O)O` (stereo not drawn), the growth is reported as 104% (inactive). In the case of `CCc1cccc(CC)c1NC(=O)c1sc2nc3c(cc2c1N)CCCC3`, the growth is reported as 41% (inactive). `Oc1ccc(O)c(-[n+]2ccccc2)c1` was tested, and the growth was 101% (inactive). With `Nc1nc(Cl)nc2c1ncn2C1OC(CO)C(O)C1O` (stereo not drawn) the growth was -20.7% (active) and -3.23% (active). For `CCCCCCCCCCCCCCCCN(CC)CC`, the growth was -61.2% (active). In the case of `O=C(Nc1ccc([N+](=O)[O-])cc1Cl)c1cc(Cl)ccc1O`, the growth is reported as -30.7% (active) and -30.9% (active). For `COc1cc(C(=O)NC(=S)NCc2ccncc2)cc(OC)c1OC`, the growth was 89.7% (inactive). For `CN(C)c1ccc(C(Cc2ccc3ccccc3n2)Cc2ccc3ccccc3n2)cc1`, the growth was 16% (inactive) and 73.5% (inactive). `O=C(Nc1ccc(Oc2cccc(Cl)c2)c(Cl)c1)c1cnccn1` was tested, and the growth was 1.5% (active). For `Cc1[nH]c2ccc(F)cc2c1CCNC(=O)C1CCN(C(=O)c2ccccc2)CC1`, the growth was 102% [25 µM] (inactive). With `O=C1OC(C(O)C(O)CO)C(O)=C1O` (stereo not drawn) the growth was 114% (inactive) and 104% (inactive). In the case of `C/C(=N\Nc1cc(C)c2ccccc2n1)c1ccccn1`, the growth is reported as -47.1% (active).

— PubChem BioAssay (NCI)
